The whole screen tested about 340,000 compounds, of which about 2,100 (0.62%) were called active.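 Rule for the calls: active = first-screen hits whose inhibition reached a set limit at any dose in the follow-up dose series; inconclusive = inhibition above the set first-screen limit but never retested; inactive = the rest.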 A selection follows. Potency and affinity values are given separately.
Target: Rac GTPase-activating protein 1 (Homo sapiens) (UniProt Q9H0H5)
Assay: blockers of MgcRacGAP-driven Rac1 GTP hydrolysis – biochemical, ADP Hunter fluorescence, primary and confirmatory, confirmation (AID 624330);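 note: fluorescence reports GDP produced by GAP-driven GTP hydrolysis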
Conditions: MgcRacGAP-stimulated Rac1 GTP hydrolysis, at 30 µM, stronger effect = higher value, GST-tagged Rac1 F28L mutant substrate

Chain of Rac GTPase-activating protein 1 (Homo sapiens) (Q9H0H5 whole entry, looked up): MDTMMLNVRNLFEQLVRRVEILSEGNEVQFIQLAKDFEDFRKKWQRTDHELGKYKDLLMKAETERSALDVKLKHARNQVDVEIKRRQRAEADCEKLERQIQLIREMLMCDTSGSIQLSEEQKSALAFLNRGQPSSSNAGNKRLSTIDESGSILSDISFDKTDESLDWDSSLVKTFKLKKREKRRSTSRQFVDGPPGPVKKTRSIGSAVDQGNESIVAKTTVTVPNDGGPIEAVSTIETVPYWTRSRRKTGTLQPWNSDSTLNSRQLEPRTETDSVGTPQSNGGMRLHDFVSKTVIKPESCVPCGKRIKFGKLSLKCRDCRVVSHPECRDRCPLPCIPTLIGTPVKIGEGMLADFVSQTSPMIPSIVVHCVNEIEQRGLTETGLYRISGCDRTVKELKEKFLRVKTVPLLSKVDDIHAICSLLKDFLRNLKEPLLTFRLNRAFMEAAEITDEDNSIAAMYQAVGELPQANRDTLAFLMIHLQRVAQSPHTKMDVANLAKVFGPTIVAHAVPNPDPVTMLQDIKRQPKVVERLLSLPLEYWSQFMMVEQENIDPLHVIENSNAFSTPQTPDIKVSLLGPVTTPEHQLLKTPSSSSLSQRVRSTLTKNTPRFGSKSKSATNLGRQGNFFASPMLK

inhibition, inactive:
O=C(CNC(=O)c1ccc(Br)o1)Nc1ccc(F)c(S(=O)(=O)N2CCOCC2)c1 5.58%
Clc1ccc(/C=N/N2CCCCC2)cc1 7.04%
Clc1ccc(C=NN2CCCCCC2)cc1 -2.87%
CCOc1ccc(NC(=O)C(C)Oc2ccccc2C(=O)Nc2ccc(C)c(Cl)c2)cc1 (configuration not stated) 5.67%
CC1(NC(=O)NCc2ccccc2)CCS(=O)(=O)C1 (configuration not stated) 10.2%
O=C(c1cccc(Cl)c1)N1CCC(c2nc3ccccc3[nH]2)CC1 9.71%
O=NC1=C(c2c(O)[nH]c3ccccc23)CCCC1 5.2%
O=C1C(c2c(O)[nH]c3ccccc23)=Nc2ccccc21 8.12%
Cc1ccc(NC(=O)COc2nc(C)cs2)cc1 4.7%
CC(=O)C[C@H](O)CC(=O)[C@H]1OC(=O)CC/C=C\Cc2ccccc21 5.25%
COc1ccc(CNCc2ccccc2C(F)(F)F)cc1 29.7%
COc1cc(CNCc2ccc(C)cc2)cc(OC)c1OC 22.2%
COc1cc(CNCc2ccc(OC)c(OC)c2OC)cc(OC)c1 15.6%
COc1cc(CNCc2cccc3ccccc23)cc(OC)c1 25.2%
CCCCn1c(N)c(N(CC(C)C)C(=O)c2cccc(S(=O)(=O)N(C)c3ccccc3)c2)c(=O)[nH]c1=O 5.29%
CCOC(=O)CC(NC(=O)c1ccccc1)c1ccc(OC)cc1 (configuration not stated) 3.97%
COCCNC(=O)c1cccc(OC2CCN(Cc3ccccc3OCCO)CC2)c1 11.3%
O=C(NC(=S)N1CCCCCC1)c1ccccc1 2.51%
COc1c(O)cc2oc(-c3ccc(O)cc3)cc(=O)c2c1O 10.2%
COc1cc2oc(-c3ccc(O)cc3)cc(=O)c2c(O)c1OC 18.1%
CS(=O)(=O)N(Cc1ccco1)CC(O)Cn1cc(C=O)c2ccccc21 (configuration not stated) 8.31%
CCN(CC(=O)Nc1cc(C)c(Cl)cc1OC)CC(=O)NC1CCS(=O)(=O)C1 (configuration not stated) 8.4%
COc1ccc(Cl)cc1NC(=O)CN(C)C1CCS(=O)(=O)C1 (configuration not stated) 6.99%
COCCNC(=O)CSc1ncnc2sc(-c3ccccc3)cc12 6.39%
COCCn1c(=NC(=O)c2ccc(S(=O)(=O)N3CCOCC3)cc2)sc2cc(S(N)(=O)=O)ccc21 8.39%
FC(F)(F)c1cnc2c(-c3ccc(Cl)cc3Cl)noc2c1 10.7%
CO/N=C/C(C(C)=O)C(=O)Nc1ccc(Cl)cc1Cl (configuration not stated) 1.68%
CC(=O)c1cccc(NC(=O)Nc2c(C)nn(C)c2C)c1 6.89%
Cc1ccc(-c2nc(N)sc2-c2ccccc2)cc1C 8.82%
Nc1nc(-c2ccccc2)c(-c2ccccc2)s1 10.3%
O=S(=O)(NCCCN1CCOCC1)c1ccc(Cl)s1 1.35%
COc1ccc(NC(=O)c2ccc(C(=O)c3ccccc3)o2)cc1 1.49%
C/C(=C\C(=O)c1ccccc1)Nc1ccc(Cl)c(Br)c1 6.98%
O=C(Nc1ccccc1O)c1ccc(C(=O)c2ccccc2)o1 3.33%
CC(=O)Nc1ccc(N/C(C)=C/C(=O)c2cccnc2)cc1 -2.43%
C/C(=C\C(=O)c1cccnc1)Nc1ccc(C(=O)O)cc1 -0.69%
COc1ccc(N/C(C)=C/C(=O)c2ccccc2)cc1 10.4%
CCN(CC(=O)NCc1ccc(Cl)cc1)C(=O)Cc1ccc(OC)cc1 5.69%
Cc1cc(C(=O)Nc2ccccc2[N+](=O)[O-])cs1 0.21%
CCOc1ccc(NC(=O)CN(C)C(=O)c2ccc(N3CCCCCC3)c([N+](=O)[O-])c2)cc1OCC 3.24%
CCN(CC)CCCNc1ncnc2ccccc12 8.44%
CCOC(=O)c1ccc2ncc(C(=O)OCC)c(NCCN(C)C)c2c1 -0.66%
CCOC(=O)c1cnc2ccc(Cl)cc2c1NCCN(C)C 14.5%
CCN(CC)CCCNC(=O)c1cc(-c2ccc(O)cc2)on1 25.9%
CN(C)CCNc1ccc(-c2nn(C)c(=O)c3ccccc23)cc1[N+](=O)[O-] 3.29%
Cc1cc(NCCO)c2cc(O)ccc2n1 15%
COC(=O)c1ccccc1NC(=O)c1sc(Cl)nc1C 6.47%
O=C1C=CC(=O)C(CNc2ccc(C(=O)OCc3ccccc3)cc2)=C1 19.7%
Fc1ccc(-c2nnc(N3CCOCC3)c3ccccc23)cc1F 10.8%
COC(=O)C(Cc1ccccc1)NC(=O)CNS(=O)(=O)c1ccc(Br)cc1 (configuration not stated) -0.24%
CCOc1ccc2c(c1)C(=O)c1cc(OCC(=O)O)ccc1-2 13.8%
Cc1cc(OCCCCOc2ccc(S(N)(=O)=O)c(C)c2)ccc1S(N)(=O)=O 6.93%
CC[N+](CC)(CC)CCOc1ccc(/C=C/c2ccccc2)cc1 9.54%
CCCCOc1cccc(C(=O)O)c1 4%
O=C(c1ccc(Cl)c(S(=O)(=O)N2CCCCCC2)c1)N1CCCC(C(F)(F)F)C1 (configuration not stated) 1.91%
COc1cccc(C(=O)NC2CCCc3ccccc32)c1 (configuration not stated) 11.4%
Oc1nc(Nc2ccc(F)cc2)sc1/C=C1\C=Nc2ccccc21 10.4%
O=c1[nH]c(=S)[nH]c(O)c1/C=C1\C=Nc2ccccc21 -1.08%
CSc1nsc2nc(=O)c(/C=C3\C=Nc4ccccc43)c(N)n12 1.86%
Cn1c(O)c(/C=C2\C=Nc3ccccc32)sc1=Nc1ccc(C(=O)O)cc1 7.27%
CC(=O)c1ccc(-n2c(CCC(=O)O)ccc2-c2ccc(Br)cc2)cc1 11.4%
CCCN(CC(=O)Nc1cccc(Br)c1)CC(=O)Nc1ccc(F)c(F)c1F 8.26%
CCc1ccccc1S(=O)(=O)Cc1ccc(C(=O)NCc2cccs2)o1 1.89%
O=C(CN(CC1CCCO1)C(=O)Cn1nnc(-c2ccc(F)cc2)n1)NC1CCCCC1 (configuration not stated) 3.03%
Cc1cccc(C(C)Nc2ccc([N+](=O)[O-])cn2)c1 (configuration not stated) 1.95%
COc1ccc(/C=C/C(=O)c2ccc(O)cc2)cc1 4.28%
COC(=O)c1ccc(/C=C/C(=O)c2ccc(OC)cc2)cc1 4.33%
CCn1cc(C(=O)N2CCN(c3ccc(OC)cc3)CC2)c2cc(OC)c(OC)cc2c1=O 18.7%
CC(C)c1nnc(NC(=O)c2cccc(-n3cnnn3)c2)s1 10.5%
Cc1cc(C)nc(SCC(=O)NC2=NN=C(c3ccc(Br)cc3)CS2)n1 27.2%
Cc1ccc(C2=NN=C(NC(=O)CSc3nnc4c5ccccc5n(C)c4n3)SC2)cc1 28.8%
COc1ccc2nc(/C(C#N)=C\c3ccc(Oc4ccc([N+](=O)[O-])cn4)cc3)[nH]c2c1 5.92%
Cc1cccc(N2C(=O)Cc3ccccc3C2=O)c1 8.26%
Cc1ccc(C(c2nnnn2C2CCCC2)N2CCN(c3nc4ccccc4s3)CC2)cc1 (configuration not stated) 4.8%
Cc1ccc(OCC(=O)N/N=C\c2cccn2C)c([N+](=O)[O-])c1 1.92%
COc1ccc2nc3cc(Cl)ccc3c(Nc3cc(C(C)C)c(O)cc3C)c2c1 7.74%
COc1ccc(N2CCN(Cc3nc4cc(Cl)ccc4c(=O)[nH]3)CC2)cc1 15.2%
CCOc1ccc(N2C(=O)CC(Cc3cc(C)cc(C)c3)C2=O)cc1 (configuration not stated) 7.28%
Cc1ccc(N=C(N)N=C(N)N)cc1 16.3%
Cc1ccc(N=Nc2ccc(O)cc2)c(Br)c1 14.6%
CC(=O)C1C(c2cccc(F)c2)c2c(n[nH]c2C)CC1(C)O (configuration not stated) 9.67%
CCC(=O)N1N=C(c2cccc(NS(C)(=O)=O)c2)CC1c1cccs1 (configuration not stated) 11.9%
COc1cc(NCc2ccccc2)c2ncn(Cc3ccccc3)c2c1 6.64%
CCn1cc(C(=O)Nc2ccc(NC(=O)c3ccco3)cc2)c(=O)c2ccc(C)nc21 0.62%
Cc1cc(C(=O)CN2C(=O)NC3(CCCCC3)C2=O)c(C)n1Cc1ccc2c(c1)OCO2 0.78%
O=c1c(N=Nc2ccccc2)c[nH]n1-c1ccccc1 -5.5%
S=c1[nH]cc(-c2ccccc2)n1-c1cccc(Cl)c1 6.88%
Nc1c(-c2ccccc2)cnn1-c1cccc([N+](=O)[O-])c1 5.5%
Nc1c(-c2cccc(Cl)c2)cnn1-c1ccccc1 20.3%
Cc1[nH]n(-c2cccc([N+](=O)[O-])c2)c(=O)c1-c1ccccc1 8.04%
COc1c[nH]n(-c2ccccc2)c(=O)c1=O 5.24%
COC(=O)c1ccsc1NC(=O)c1ccco1 6.38%
COc1cc(C(=O)COC(=O)c2ccncc2)cc(OC)c1OC 4.46%
Cc1cc(C(=O)C(=O)N(C)C)c(C)n1-c1ccc(Cl)c(Cl)c1 14.3%
CC1CN(C(=O)c2ccc(NS(=O)(=O)c3cccc(Cl)c3)cc2)CC(C)O1 (configuration not stated) 5.38%
NS(=O)(=O)c1ccc(N=Cc2c(O)n(-c3nccs3)c(=O)c3ccccc23)cc1 1.11%
Cc1ccc(NC(=O)N/C=C/c2ccco2)c(C)c1 7.78%

Reference: PubChem BioAssay AID624330 (Southern Research Specialized Biocontainment Screening …, 2012)
